Consider 25 compounds from PubChem BioAssay (EPA / NIEHS).

Experiment [1] is described as follows: CCTE_Harrill_HTTr_Viability_MCF7: CCTE's 6-hour Cell Viability Assessment for the High-Throughput Transcriptomics (HTTr) Platform, in MCF-7 cells cultured in DMEM + 10% fetal bovine serum, Harrill Lab (AID 2284010). The procedure, abridged: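 Membrane integrity was scored by high-content imaging of propidium iodide dye exclusion after a 6 h exposure across an eight-point dilution series. Data were fitted bidirectionally relative to DMSO as negative control and baseline.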

Experiment [2] in a line: CCTE_Harrill_HTTr_Apoptosis_MCF7: CCTE's 6-hour Apoptosis Assessment for the High-Throughput Transcriptomics (HTTr) Platform, in MCF-7 cells cultured in DMEM + 10% fetal bovine serum, Harrill Lab (AID 2284011). The procedure, abridged:
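MCF-7 cells in DMEM + 10% FBS exposed 6 h to chemicals over an eight-point dilution series. Caspase-3/7 activation imaged by high-content CellEvent Green staining; fitted bidirectionally versus DMSO.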

Experiment [3] is described as follows: CCTE_Harrill_HTTr_CellCount_MCF7: CCTE's Cell Proliferation Assessment for the High-Throughput Transcriptomics (HTTr) Platform, Harrill Lab (AID 2284012; active = hit-call score of the fitted dose curve at least 0.9, where 1 is the maximum;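 note: cells exposed to compound for six hours; intended direction is loss of nuclei count meaning fewer cells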). Put shortly: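 MCF-7 cells were exposed for 6 h to an eight-point dilution series; Hoechst-labeled nuclei were counted by high content imaging. Curves were fitted bidirectionally against DMSO as negative control and baseline, with signal loss indicating reduced cell count.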

The nature of experiment [4]: CCTE_Shafer_MEA_acute_spike_number: CCTE's Neural Acute Assay for Total Number of Spikes, Shafer Lab (AID 2284008).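 For AC50: curve fitted for decrease in spike count so AC50 reflects inhibitors.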 Put shortly: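 Rat primary cortical neurons on 48-well MEA plates, DIV 13 or 15, at 37 C. 40 min baseline then 40 min with compound (0.03-40 uM); spikes detected at 8x rms noise, expressed as percent change from baseline.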
The nature of experiment [5]: CCTE_Shafer_MEA_acute_firing_rate_mean: CCTE's Neural Acute Assay for Mean Firing Rate, Shafer Lab (AID 2284009).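 Note: analyzed for loss of signal so actives lower firing rate relative to DMSO.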 The procedure, abridged: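 Percent change in well-mean firing rate was derived from extracellular spikes detected at 8x rms noise (300-5000 Hz band-pass) before and after a 40-min compound exposure. Cultures were primary rat cortical neurons, tested at 0.03-40 uM.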

The term AC50 denotes the midpoint of the concentration-response curve, whichever way the signal moves.

Inconclusive results are not listed. The source made the active and inactive calls. Rule for the calls, unless noted: active = hit-call score of the fitted dose curve at least 0.9, where 1 is the maximum; inactive = score below 0.9.

For `Sc1ccccc1`, the outcome in experiment [1], in experiment [2] and in experiment [3] was inactive.

For `CN(C)CCO`, the outcome in experiment [4], in experiment [5], in experiment [1] and in experiment [2] was inactive.

In the case of `Cc1cccc(C)c1N`, the outcome in experiment [1], in experiment [2] and in experiment [3] was inactive.

On to `ClC1=C(Cl)[C@]2(Cl)[C@@H]3[C@@H]4C[C@@H]([C@H]5O[C@@H]45)[C@@H]3[C@@]1(Cl)C2(Cl)Cl`, for which the AC50 in experiment [4] was 476 nM (active); in experiment [5], 489 nM (active). The outcome in experiment [1] and in experiment [2] was inactive.

Take `COS(=O)(=O)OC`: the result in experiment [4], in experiment [5], in experiment [1], in experiment [2] and in experiment [3] was inactive.

Consider `CCCCCCOC(=O)c1ccccc1C(=O)OCCCCCC`, for which the result in experiment [1], in experiment [2] and in experiment [3] was inactive.

For `ClC1=C(Cl)[C@]2(Cl)[C@@H]3[C@H]4C[C@H]([C@@H]5O[C@H]45)[C@@H]3[C@@]1(Cl)C2(Cl)Cl`, the AC50 in experiment [4] was 1380 nM (active); in experiment [5], 1400 nM (active). Moreover, the outcome in experiment [1], in experiment [2] and in experiment [3] was inactive.

For the compound `Clc1ccc(Cl)cc1`, the result in experiment [1] and in experiment [2] was inactive.

Turning to `Cc1ccccc1O`, the outcome in experiment [1], in experiment [2] and in experiment [3] was inactive.

Turning to `Cc1cc2c3c(c1)C(c1ccccc1)=N[C@@H](NC(=O)c1ccncc1)C(=O)N3CC2`, the outcome in experiment [1], in experiment [2] and in experiment [3] was inactive.

For the compound `Oc1ccc(Cl)cc1Cl`, the result in experiment [1] and in experiment [2] was inactive.

On to `Cc1cc(O)ccc1Cl`, for which the result in experiment [1], in experiment [2] and in experiment [3] was inactive.

As for `CN(C)c1nc(=O)n(C2CCCCC2)c(=O)n1C`, the result in experiment [1] and in experiment [2] was inactive.

Take `CCOCCOC(C)=O`: the outcome in experiment [1], in experiment [2] and in experiment [3] was inactive.

Consider `O=C(NC(=O)c1cc(F)c(F)cc1Cl)Nc1cc(F)ccc1N1CCC(C(=O)O)CC1`, for which the outcome in experiment [1] and in experiment [2] was inactive.

Turning to `Cc1cc(-c2ccc(N)c(C)c2)ccc1N`, the outcome in experiment [1], in experiment [2] and in experiment [3] was inactive.

Turning to `Cc1ccc(O)c(C)c1`, the outcome in experiment [1], in experiment [2] and in experiment [3] was inactive.

`O=S(=O)(O)C(F)(F)C(F)(F)C(F)(F)C(F)(F)C(F)(F)C(F)(F)F`: the outcome in experiment [1], in experiment [2] and in experiment [3] was inactive.

On to `ClC(Cl)=C(c1ccc(Cl)cc1)c1ccc(Cl)cc1`, for which the compound was called inactive in experiment [4], in experiment [5], in experiment [1], in experiment [2] and in experiment [3].

As to `CCCN(CCC)N=O`, the result in experiment [4], in experiment [5], in experiment [1], in experiment [2] and in experiment [3] was inactive.

Take `C1CC2OC2CC1C1CO1` (stereo not drawn): the result in experiment [1] and in experiment [2] was inactive.

Take `O=NN(c1ccccc1)c1ccccc1`: the outcome in experiment [1] and in experiment [2] was inactive.

`O=S(=O)(O)C(F)(F)C(F)(F)C(F)(F)C(F)(F)F`: the result in experiment [1], in experiment [2] and in experiment [3] was inactive.

Take `CCC(C)(CC)c1cc(NC(=O)c2c(OC)cccc2OC)on1`: the call in experiment [4], in experiment [5], in experiment [1], in experiment [2] and in experiment [3] was inactive.

In the case of `Clc1ccc(C(Cl)(Cl)Cl)cc1`, the compound was classed as inactive in experiment [4], in experiment [5], in experiment [1], in experiment [2] and in experiment [3].
